For some of these results: Measured potencies and affinities stand elsewhere.
Legend:
[1] = biological target: Protein translocase subunit SecA (Escherichia coli (strain K12)) (UniProt P10408); experiment: Assay to Identify E. coli SecA ATPase Inhibitors; assay type: functional; design: scale not given: direction of the effect not stated beside the values; conditions: 30 µM
[2] = biological target: T1, Ubiquitin-activating enzyme e1, putative (Leishmania donovani (strain BPK282A1)) (UniProt E9BSI1); experiment: Leishmania donovani Ubiquitin Activating Enzyme (LdE1); assay type: functional; design: scale not given: direction of the effect not stated beside the values; conditions: 30 µM
T1 sequence (whole entry): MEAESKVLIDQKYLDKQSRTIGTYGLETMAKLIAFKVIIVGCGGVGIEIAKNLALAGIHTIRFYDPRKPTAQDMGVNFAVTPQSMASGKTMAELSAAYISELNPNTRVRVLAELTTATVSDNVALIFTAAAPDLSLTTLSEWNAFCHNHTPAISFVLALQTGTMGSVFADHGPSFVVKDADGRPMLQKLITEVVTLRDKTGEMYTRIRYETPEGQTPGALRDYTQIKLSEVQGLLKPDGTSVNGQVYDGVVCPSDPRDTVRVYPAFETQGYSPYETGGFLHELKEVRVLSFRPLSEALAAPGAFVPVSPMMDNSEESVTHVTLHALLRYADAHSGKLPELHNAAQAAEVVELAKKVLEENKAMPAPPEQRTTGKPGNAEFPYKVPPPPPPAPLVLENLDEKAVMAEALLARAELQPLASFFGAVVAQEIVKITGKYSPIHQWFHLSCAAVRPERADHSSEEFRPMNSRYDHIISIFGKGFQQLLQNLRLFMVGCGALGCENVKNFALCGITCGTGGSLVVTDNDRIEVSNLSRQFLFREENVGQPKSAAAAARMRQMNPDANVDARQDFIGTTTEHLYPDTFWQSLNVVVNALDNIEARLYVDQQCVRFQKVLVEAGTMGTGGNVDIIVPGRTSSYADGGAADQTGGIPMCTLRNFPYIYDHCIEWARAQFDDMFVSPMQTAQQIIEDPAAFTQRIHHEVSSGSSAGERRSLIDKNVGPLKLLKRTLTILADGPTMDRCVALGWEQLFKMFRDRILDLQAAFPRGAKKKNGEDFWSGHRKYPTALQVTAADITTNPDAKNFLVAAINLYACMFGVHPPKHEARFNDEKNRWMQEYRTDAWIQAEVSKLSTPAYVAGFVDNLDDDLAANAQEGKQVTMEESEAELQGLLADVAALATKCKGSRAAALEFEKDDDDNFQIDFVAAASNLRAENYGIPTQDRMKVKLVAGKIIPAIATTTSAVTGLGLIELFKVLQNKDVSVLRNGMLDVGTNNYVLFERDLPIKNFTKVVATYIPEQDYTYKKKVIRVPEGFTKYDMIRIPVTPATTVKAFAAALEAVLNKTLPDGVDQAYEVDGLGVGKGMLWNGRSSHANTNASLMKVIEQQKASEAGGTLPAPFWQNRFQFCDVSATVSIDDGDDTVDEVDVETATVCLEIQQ

[3] = biological target: AMP-activated protein kinase, AMPK (Homo sapiens) (UniProt P54646+O43741+P54619+Q9UGJ0+Q9Y478+Q13131+Q9UGI9); experiment: AMP-dependent Kinase enzyme assay. An in vitro enzyme assay that detects ADP turnover that is directly proportional to AMPK activity. This uses naive AMPK that is activated during the assay with MK-8722; assay type: functional; design: scale not given: direction of the effect not stated beside the values; conditions: 30 µM
[4] = biological target: Sialic acid-binding Ig-like lectin 9 (Homo sapiens) (UniProt Q9Y336); experiment: Hs-Siglec9 ALPHAscreen SOP 20170721; design: scale not given: direction of the effect not stated beside the values; conditions: 10 µM
Trypanosoma cruzi = experiment: Trypanosoma cruzi phosphomannomutase and mannose-1-phosphate guanylyltransferase assay; assay type: functional; design: scale not given: direction of the effect not stated beside the values; conditions: 10 µM
[5] = biological target: T2, Arginase-2, mitochondrial (Homo sapiens) (UniProt P78540); experiment: in vitro enzyme assay to detect the production of urea directly proportional to the activity of Arginase II; assay type: functional; design: scale not given: in the data most compounds retested in dose-response had high values
T2 sequence (whole entry): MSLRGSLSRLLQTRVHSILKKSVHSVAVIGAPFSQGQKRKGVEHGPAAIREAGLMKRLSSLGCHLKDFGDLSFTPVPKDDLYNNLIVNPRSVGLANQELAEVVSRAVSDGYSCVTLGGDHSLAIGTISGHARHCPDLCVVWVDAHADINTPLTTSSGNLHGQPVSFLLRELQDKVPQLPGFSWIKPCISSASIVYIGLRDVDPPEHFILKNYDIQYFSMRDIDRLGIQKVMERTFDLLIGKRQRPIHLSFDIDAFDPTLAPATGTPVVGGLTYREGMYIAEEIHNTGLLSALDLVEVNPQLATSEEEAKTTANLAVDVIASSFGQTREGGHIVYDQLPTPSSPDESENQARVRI

[6] = biological target: T3, Proteasome subunit beta (Trypanosoma cruzi) (UniProt O96673); experiment: Trypanosoma cruzi proteasome chymotrypsin-like activity (TcProtChymo) assay.; assay type: functional; design: scale not given: in the data most compounds retested in dose-response had high values; conditions: 9.37 µM
T3 sequence (whole entry): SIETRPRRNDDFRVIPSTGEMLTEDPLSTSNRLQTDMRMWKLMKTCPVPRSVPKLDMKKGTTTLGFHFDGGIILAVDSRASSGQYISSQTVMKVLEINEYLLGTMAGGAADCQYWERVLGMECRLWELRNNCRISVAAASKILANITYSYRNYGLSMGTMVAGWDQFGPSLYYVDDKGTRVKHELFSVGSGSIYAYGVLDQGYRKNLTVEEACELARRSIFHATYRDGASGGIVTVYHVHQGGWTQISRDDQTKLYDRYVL

Homo sapiens = species: Homo sapiens; experiment: To identify inhibition of the IFN signalling (Jak-Stat) pathway via expression of an eGFP reporter gene under the control of an IFN-stimulated response element (ISRE) containing MxA promoter.; assay type: functional; design: scale not given: direction of the effect not stated beside the values; conditions: 30 µM
[7] = biological target: T4, Tyrosyl-tRNA synthetase, putative (Trypanosoma cruzi (strain CL Brener)) (UniProt Q4DSP6); experiment: Trypanosoma cruzi tyrosyl tRNA synthetase (TcYRS) _High Tyrosine SOP; assay type: functional; design: scale not given: in the data most compounds retested in dose-response had high values; conditions: 30 µM
T4 sequence (whole entry): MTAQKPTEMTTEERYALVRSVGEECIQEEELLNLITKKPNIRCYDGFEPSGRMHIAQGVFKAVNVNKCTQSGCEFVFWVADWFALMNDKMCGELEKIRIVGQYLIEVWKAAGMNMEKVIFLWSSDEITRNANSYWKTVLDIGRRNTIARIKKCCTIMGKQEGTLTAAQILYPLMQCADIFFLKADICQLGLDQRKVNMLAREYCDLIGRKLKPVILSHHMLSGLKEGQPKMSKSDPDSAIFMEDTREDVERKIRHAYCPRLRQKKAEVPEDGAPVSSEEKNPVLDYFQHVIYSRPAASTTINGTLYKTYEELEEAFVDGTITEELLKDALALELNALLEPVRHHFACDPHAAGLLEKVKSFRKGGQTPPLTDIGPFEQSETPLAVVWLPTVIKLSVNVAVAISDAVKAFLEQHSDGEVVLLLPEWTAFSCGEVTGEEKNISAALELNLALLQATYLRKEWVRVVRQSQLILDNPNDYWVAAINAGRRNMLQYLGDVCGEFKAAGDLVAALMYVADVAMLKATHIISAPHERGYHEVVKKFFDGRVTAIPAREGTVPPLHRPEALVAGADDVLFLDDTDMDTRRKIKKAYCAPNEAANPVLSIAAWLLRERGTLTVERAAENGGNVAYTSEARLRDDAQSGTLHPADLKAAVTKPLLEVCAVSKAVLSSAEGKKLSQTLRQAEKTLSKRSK

[8] = biological target: T4, Tyrosyl-tRNA synthetase, putative (Trypanosoma cruzi (strain CL Brener)); experiment: Trypanosoma cruzi tyrosyl tRNA synthetase (TcYRS) SOP; assay type: functional; design: scale not given: direction of the effect not stated beside the values; conditions: 30 µM
[9] = biological target: Chromo domain-containing protein 1 (Saccharomyces cerevisiae (strain ATCC 204508 / S288c) (Baker's yeast)) (UniProt P32657); experiment: ScCHD-1 Enzyme Inhibition Assay; assay type: functional; design: scale not given: in the data most compounds retested in dose-response had high values; conditions: 30 µM
[10] = biological target: T5, Methionyl-tRNA synthetase, putative (Leishmania donovani (strain BPK282A1)) (UniProt E9BF75); experiment: Leishmania donovani Methionine tRNA synthetase (LdMetRS):v7. Dose response assay; assay type: functional; design: conc 80 nM, time 150 minutes
T5 sequence (whole entry): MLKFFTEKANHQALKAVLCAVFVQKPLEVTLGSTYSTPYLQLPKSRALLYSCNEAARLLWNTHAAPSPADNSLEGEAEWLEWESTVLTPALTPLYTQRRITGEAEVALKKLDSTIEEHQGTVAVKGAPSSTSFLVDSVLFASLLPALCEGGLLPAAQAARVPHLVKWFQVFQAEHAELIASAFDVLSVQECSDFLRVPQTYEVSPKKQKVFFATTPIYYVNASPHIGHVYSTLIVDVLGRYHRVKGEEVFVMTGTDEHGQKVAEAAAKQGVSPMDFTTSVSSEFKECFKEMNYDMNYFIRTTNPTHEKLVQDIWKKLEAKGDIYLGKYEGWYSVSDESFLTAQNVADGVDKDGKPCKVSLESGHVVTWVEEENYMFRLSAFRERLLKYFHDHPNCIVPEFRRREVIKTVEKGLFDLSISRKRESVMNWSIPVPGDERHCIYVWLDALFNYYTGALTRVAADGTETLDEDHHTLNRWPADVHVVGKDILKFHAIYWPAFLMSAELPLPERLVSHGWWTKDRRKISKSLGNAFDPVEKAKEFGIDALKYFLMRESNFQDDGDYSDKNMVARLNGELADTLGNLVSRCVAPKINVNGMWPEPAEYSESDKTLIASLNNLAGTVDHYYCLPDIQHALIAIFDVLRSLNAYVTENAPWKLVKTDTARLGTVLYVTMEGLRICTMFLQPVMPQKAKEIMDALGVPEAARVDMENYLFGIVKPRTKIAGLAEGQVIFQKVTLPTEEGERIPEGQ

Sequence of Protein translocase subunit SecA (Escherichia coli (strain K12)) (P10408 whole entry): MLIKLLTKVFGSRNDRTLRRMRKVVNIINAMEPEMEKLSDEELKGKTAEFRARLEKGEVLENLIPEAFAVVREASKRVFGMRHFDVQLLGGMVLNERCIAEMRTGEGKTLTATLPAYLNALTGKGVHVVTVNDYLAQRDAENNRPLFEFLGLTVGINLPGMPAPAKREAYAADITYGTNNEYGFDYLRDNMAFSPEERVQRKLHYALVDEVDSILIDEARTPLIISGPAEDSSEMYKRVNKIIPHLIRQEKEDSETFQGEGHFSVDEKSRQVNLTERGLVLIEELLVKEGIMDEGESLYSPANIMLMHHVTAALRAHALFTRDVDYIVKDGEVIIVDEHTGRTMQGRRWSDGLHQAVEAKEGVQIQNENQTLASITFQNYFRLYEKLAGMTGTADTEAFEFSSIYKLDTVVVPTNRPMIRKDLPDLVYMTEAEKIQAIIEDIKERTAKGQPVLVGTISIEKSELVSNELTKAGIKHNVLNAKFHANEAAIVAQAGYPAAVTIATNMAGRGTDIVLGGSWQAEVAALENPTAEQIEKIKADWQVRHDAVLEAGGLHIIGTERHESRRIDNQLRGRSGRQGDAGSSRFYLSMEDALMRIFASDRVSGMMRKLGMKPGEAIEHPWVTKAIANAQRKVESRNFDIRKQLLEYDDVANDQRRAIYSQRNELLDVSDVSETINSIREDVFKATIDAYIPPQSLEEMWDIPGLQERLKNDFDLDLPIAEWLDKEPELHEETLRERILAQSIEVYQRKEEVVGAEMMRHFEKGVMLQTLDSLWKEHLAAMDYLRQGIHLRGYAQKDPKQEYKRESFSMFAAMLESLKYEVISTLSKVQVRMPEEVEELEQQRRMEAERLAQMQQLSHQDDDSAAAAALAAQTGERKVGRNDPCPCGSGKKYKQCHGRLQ
Sequence of Chromo domain-containing protein 1 (Saccharomyces cerevisiae (strain ATCC 204508 / S288c) (Baker's yeast)) (P32657 whole entry, the tested form may be a part): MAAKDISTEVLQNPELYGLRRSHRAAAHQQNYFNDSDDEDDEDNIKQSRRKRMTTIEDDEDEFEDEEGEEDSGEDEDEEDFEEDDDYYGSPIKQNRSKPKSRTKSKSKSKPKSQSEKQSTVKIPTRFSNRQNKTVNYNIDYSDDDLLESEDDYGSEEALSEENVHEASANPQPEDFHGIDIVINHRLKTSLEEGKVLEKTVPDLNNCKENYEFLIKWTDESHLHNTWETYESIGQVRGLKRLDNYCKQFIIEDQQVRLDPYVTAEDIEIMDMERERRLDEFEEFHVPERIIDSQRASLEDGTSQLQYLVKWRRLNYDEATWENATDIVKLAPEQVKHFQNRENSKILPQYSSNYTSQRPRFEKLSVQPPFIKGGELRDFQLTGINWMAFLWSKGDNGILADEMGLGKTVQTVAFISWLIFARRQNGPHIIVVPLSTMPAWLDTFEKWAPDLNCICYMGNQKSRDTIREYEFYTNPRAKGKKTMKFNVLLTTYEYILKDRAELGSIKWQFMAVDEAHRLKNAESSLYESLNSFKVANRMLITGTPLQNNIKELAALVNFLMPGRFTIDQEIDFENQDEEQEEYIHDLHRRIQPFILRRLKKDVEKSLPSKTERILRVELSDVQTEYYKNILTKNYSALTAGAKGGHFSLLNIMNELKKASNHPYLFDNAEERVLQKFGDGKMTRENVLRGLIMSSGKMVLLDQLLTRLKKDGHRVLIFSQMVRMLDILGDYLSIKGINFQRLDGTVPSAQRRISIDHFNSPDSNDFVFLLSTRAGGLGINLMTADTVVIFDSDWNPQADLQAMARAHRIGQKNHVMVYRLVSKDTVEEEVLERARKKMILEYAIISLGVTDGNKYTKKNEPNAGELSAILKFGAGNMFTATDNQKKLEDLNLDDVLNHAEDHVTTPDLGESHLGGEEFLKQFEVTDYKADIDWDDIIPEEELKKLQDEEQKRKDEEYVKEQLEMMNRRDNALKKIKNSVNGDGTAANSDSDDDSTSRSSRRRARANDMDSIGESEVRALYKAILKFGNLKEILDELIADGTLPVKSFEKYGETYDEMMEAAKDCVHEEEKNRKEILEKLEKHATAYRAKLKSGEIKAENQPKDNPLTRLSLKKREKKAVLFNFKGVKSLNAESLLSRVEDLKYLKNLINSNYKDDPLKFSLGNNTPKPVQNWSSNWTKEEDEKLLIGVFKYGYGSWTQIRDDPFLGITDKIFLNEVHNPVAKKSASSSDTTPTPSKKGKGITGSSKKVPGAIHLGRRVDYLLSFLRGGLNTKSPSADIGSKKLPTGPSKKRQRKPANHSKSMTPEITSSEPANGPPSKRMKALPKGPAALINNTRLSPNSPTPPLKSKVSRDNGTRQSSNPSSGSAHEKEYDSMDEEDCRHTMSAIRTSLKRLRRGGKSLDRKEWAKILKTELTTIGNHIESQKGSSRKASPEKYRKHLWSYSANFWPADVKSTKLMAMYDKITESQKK
Sequence of Sialic acid-binding Ig-like lectin 9 (Homo sapiens) (Q9Y336 whole entry): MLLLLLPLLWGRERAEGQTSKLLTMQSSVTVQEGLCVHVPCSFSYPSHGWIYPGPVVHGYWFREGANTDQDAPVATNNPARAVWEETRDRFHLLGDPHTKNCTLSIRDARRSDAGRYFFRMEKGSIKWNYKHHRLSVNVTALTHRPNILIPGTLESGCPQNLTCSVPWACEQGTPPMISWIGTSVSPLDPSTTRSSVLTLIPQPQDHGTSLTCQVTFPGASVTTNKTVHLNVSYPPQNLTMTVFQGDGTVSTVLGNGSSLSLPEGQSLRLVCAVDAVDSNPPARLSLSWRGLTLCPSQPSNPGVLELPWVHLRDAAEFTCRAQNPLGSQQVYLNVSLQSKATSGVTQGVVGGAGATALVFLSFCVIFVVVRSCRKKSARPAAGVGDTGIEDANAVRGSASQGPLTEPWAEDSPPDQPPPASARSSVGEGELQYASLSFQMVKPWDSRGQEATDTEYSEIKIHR

## COc1ccc(C(=O)N2C[C@@H](C(=O)O)[C@H](c3ccccc3C)C2)c(O)c1
[1]
  Percent Effect: -5.13%
[2]
  Percent Effect: 5.41%
[3]
  Percent Effect: -4.36%
[4]
  Percent Effect: 32%
Trypanosoma cruzi
  Percent Effect: 1.86%
[5]; 30 µM
  Percent Effect: 4.87%
[5]; 33.3 µM
  Percent Effect: -0.248%
[6]
  Percent Effect: 9.53%
Homo sapiens
  Percent Effect: -12.1%
[7]
  Percent Effect: 6.45%
[8]
  Percent Effect: 16.1%
[9]
  Percent Effect: -2.87%

## Cc1ccc(CNCc2nnc3n2CC(C(F)(F)F)CC3)cc1 (centres undefined)
[1]
  Percent Effect: -0.646%
[2]
  Percent Effect: 18.9%
[3]
  Percent Effect: -2.64%
[4]
  Percent Effect: 4.4%
Trypanosoma cruzi
  Percent Effect: 3.23%
[5]; 30 µM
  Percent Effect: -11.3%
[5]; 33.3 µM
  Percent Effect: -3.23%
[6]
  Percent Effect: 8.5%
Homo sapiens
  Percent Effect: 11.6%
[7]
  Percent Effect: 5.38%
[8]
  Percent Effect: 13.6%
[9]
  Percent Effect: -11.9%

## CC1CCCN(CC(=O)N2CCC(c3ncc4c(n3)CCNC4)CC2)C1 (centres undefined)
[10]; MAX_EFFECT 4.401408451
  PXC50: < 4
[10]; MAX_EFFECT 5.700712589
  PXC50: < 4
[1]
  Percent Effect: -3.77%
[2]
  Percent Effect: 2.67%
[3]
  Percent Effect: 14.5%
[4]
  Percent Effect: -3.5%
Trypanosoma cruzi
  Percent Effect: 0.394%
[5]; 33.3 µM
  Percent Effect: -0.699%
[6]
  Percent Effect: 5.02%
Homo sapiens
  Percent Effect: 3.99%
[7]
  Percent Effect: -1.06%
[8]
  Percent Effect: -3.85%
[9]
  Percent Effect: 2.27%

## FC(F)(F)C1CCc2nnc(CNCc3ccsc3)n2C1 (centres undefined)
[1]
  Percent Effect: -4.02%
[2]
  Percent Effect: 16.2%
[3]
  Percent Effect: 1.38%
[4]
  Percent Effect: 30.8%
Trypanosoma cruzi
  Percent Effect: 5.18%
[5]; 30 µM
  Percent Effect: 5.95%
[5]; 33.3 µM
  Percent Effect: 10.2%
[6]
  Percent Effect: 10.4%
Homo sapiens
  Percent Effect: -8.39%
[7]
  Percent Effect: 5.38%
[8]
  Percent Effect: 16.1%
[9]
  Percent Effect: -13.2%

## Cc1nc(NCc2nncn2C2CC2)c2c(CC(C)C)csc2n1
[10]; MAX_EFFECT 9.660574413
  PXC50: < 4
[10]; MAX_EFFECT 12.53263708
  PXC50: < 4
[3]
  Percent Effect: -3.8%

## CC1CCN(S(=O)(=O)c2cccn(CC(=O)NC3CCCC3)c2=O)CC1
[1]
  Percent Effect: -2.96%
[2]
  Percent Effect: 5.48%
[3]
  Percent Effect: -5.65%
[4]
  Percent Effect: -2%
Trypanosoma cruzi
  Percent Effect: -5.68%
[5]; 30 µM
  Percent Effect: 2.7%
[5]; 33.3 µM
  Percent Effect: 0.455%
[6]
  Percent Effect: 17.2%
Homo sapiens
  Percent Effect: 4.13%
[7]
  Percent Effect: 3.23%
[8]
  Percent Effect: 10%
[9]
  Percent Effect: -2.6%

Source: ChEMBL document CHEMBL3988442, “University of Dundee, Small-Polar-MMV Screening Library” (2021)
